High-throughput results from PubChem BioAssay.
Insulin prom inh: TRM-6 insulin promoter activity inhibition | TRM-6 cells (human fetal islet line), insulin promoter-eGFP reporter, imaging; reporter expression induced with tamoxifen | inhibition, % at 2 µM | 0.9% of 130,000 active | AID 1273;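 active = inhibition above the mean plus 3 SD, with well images judged a real hit on visual review, cut at about 60% in these data, passing the limit was not always enough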
WT yeast gro inh: growth inhibition of WT yeast, mitochondrial fusion screen; mitochondrial fusion phenotypic screen, WT strain; inhibition, % at 10 µM; 2.1% of 190,000 active; in the data active = inhibition above about 58%; tested in S. cerevisiae
Insulin prom up: MIN6 insulin promoter up-regulation | 0.3% of 190,000 active | z-score at 5 µM | MIN6 insulin promoter-GFP reporter, high-content imaging; active compounds read high;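 active = z-score above 3 at 5 µM with at least 500 cells counted in the well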
Lmaj promast: inhibitors of Leishmania major promastigote growth; Leishmania major promastigotes, resazurin fluorescence viability; inhibition, % at 10 µM; 9% of 200,000 active; in the data active = inhibition above about 50%;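 note: promastigotes grown with compound for 44 hours at 28 °C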
Autophagy HCS: alters autophagy in cells; MEF GFP-LC3 puncta imaging; test concentration mostly 10 µM; calls only at 10 µM (by protocol); 0.98% of 190,000 active;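 active = percentage of spot-positive cells more than 3 SD above its plate mean, without a fluorescence outlier flag or 80% toxicity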;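 note: spot-positive cell cutoff set from DMSO-treated cells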
* hit, by the source's call. Sampled rows, rich in hits. Any-hit rate of the full collection: about 11%.

Screening Cc1ccnc(SCc2cc(=O)c(OC(=O)c3ccco3)co2)n1 returned Insulin prom inh 30.0, WT yeast gro inh 1.9, Insulin prom up -0.42, Lmaj promast -6.2 and Autophagy HCS inactive.
COc1ccc(NS(=O)(=O)c2cccc(Cl)c2Cl)cc1S(=O)(=O)N1CCCCC1 was read as WT yeast gro inh -2.0, Insulin prom up -0.83, Lmaj promast 2.4 and Autophagy HCS inactive.
For CCOc1cc(-c2c(C#N)c(N)nc3c2CCc2ccccc2-3)ccc1O the results were Insulin prom inh 8.1, WT yeast gro inh 42.8, Insulin prom up -0.6, Lmaj promast 90.3* and Autophagy HCS inactive.
Screening O=C(N/N=C/c1ccccn1)c1[nH]c2ccc([N+](=O)[O-])cc2c1-c1ccccc1 returned WT yeast gro inh 64.6*, Insulin prom up -0.48, Lmaj promast 98.3* and Autophagy HCS inactive.
Screening COCCN(C(=O)CSc1nc2ccccc2c(=O)n1CCOC)c1c(N)n(Cc2ccccc2)c(=O)[nH]c1=O returned WT yeast gro inh 15.0, Insulin prom up 1.79, Lmaj promast 1.0 and Autophagy HCS inactive.
CCOC(=O)COc1ccccc1/C=C\[N+](=O)[O-] was read as Insulin prom inh 53.3, WT yeast gro inh 68.6*, Insulin prom up -0.32, Lmaj promast 100.3* and Autophagy HCS inactive.
Cc1ccc(NC(=O)c2cccc(OCc3c(C)noc3C)c2)cc1 was read as Insulin prom inh -39.3, WT yeast gro inh -5.9, Insulin prom up -0.02, Lmaj promast 82.7* and Autophagy HCS inactive.
For COc1ccccc1-n1cnnc1SC(C)C(=O)Nc1cccc([N+](=O)[O-])c1 (stereo unspecified) the results were WT yeast gro inh -8.8, Insulin prom up 0.54, Lmaj promast 2.9 and Autophagy HCS inactive.
`CCCC1(C)Nc2ccccc2-c2nc3ccccc3n21` (stereo unspecified) gave Insulin prom inh 58.8, WT yeast gro inh 8.0, Insulin prom up -0.27, Lmaj promast 85.4* and Autophagy HCS inactive.
For COc1cccc(OCC(O)CN2CCOCC2)c1 (stereo unspecified) the results were WT yeast gro inh -2.5, Insulin prom up 0.09 and Lmaj promast 1.5.
`O=C(c1ccc(C(F)(F)F)cc1)C1CCCN(Cc2cccn2-c2ncccn2)C1` (stereo unspecified) gave Insulin prom inh 6.7, WT yeast gro inh -9.5, Insulin prom up -1.33, Lmaj promast 70.9* and Autophagy HCS inactive.
COc1cc(NC(=S)NC(C)(C)C)c(OC)cc1Cl was read as WT yeast gro inh 18.6, Insulin prom up 0.45, Lmaj promast 67.1* and Autophagy HCS inactive.
Screening Cc1ccc2cc(C(c3nnnn3C3CCCC3)N(Cc3ccco3)Cc3cccs3)c(=O)[nH]c2c1 (stereo unspecified) returned Insulin prom inh -60.0, WT yeast gro inh 8.0, Insulin prom up -1.55, Lmaj promast 81.8* and Autophagy HCS inactive.
`O=C1CCC([N+](=O)[O-])C(c2cc3c(cc2Cl)OCO3)N1` (stereo unspecified) gave WT yeast gro inh 15.2, Insulin prom up -0.36, Lmaj promast -5.7 and Autophagy HCS inactive.
Screening Cc1ccc(C(=O)/C=C/c2cn(CN3CCN(C)CC3)c3ccccc23)cc1 returned Insulin prom inh 13.9, WT yeast gro inh 84.0*, Insulin prom up -0.73, Lmaj promast 2.6 and Autophagy HCS inactive.
Screening C=CCNC(=O)NC(=O)COC(=O)/C(C#N)=C/c1ccc(OC)cc1 returned Insulin prom inh -40.0, WT yeast gro inh -9.3, Insulin prom up -0.16, Lmaj promast -0.9 and Autophagy HCS inactive.
Screening c1csc(Cc2nc(-c3ccc(-n4cccc4)cc3)no2)c1 returned WT yeast gro inh 16.6, Lmaj promast -8.1 and Autophagy HCS inactive.
`Cc1ccc(/C=N/NC(=O)C(=O)N/N=C/c2ccc(C)o2)o1` gave Insulin prom inh -25.0, WT yeast gro inh -1.3, Insulin prom up -0.46, Lmaj promast 16.3 and Autophagy HCS inactive.
`CCN1CCN(c2ccc(NC(=O)CCc3c(C)nc4c(-c5ccccc5)c(C)nn4c3C)cc2)CC1` gave WT yeast gro inh -6.6, Insulin prom up 0.27 and Lmaj promast 100.3*.
For COc1ccc(Br)cc1C(=O)Nc1ccc(Cc2ccncc2)cc1 the results were WT yeast gro inh -5.7, Insulin prom up -0.2, Lmaj promast 81.4* and Autophagy HCS inactive.
`CN1CCN(c2ccc(C(=O)c3ccc(F)cc3)cc2)CC1` gave Insulin prom inh -3.2, WT yeast gro inh -14.2, Insulin prom up -1.17, Lmaj promast 67.9* and Autophagy HCS inactive.
For C=CC(=O)N1C/C=C\C(c2ccc(OC)cc2)N(Cc2ccc(F)cc2)C(=O)C1 (stereo unspecified) the results were Insulin prom up 0.49.
COc1ccc(Cc2noc(CN3CCCN(Cc4ccc(F)cc4)CC3)n2)cc1OC was read as WT yeast gro inh 12.8, Lmaj promast 77.2* and Autophagy HCS inactive.
Screening N#C/C(=C\c1cn(CCOc2ccccc2F)c2ccccc12)C(=O)NCc1cccs1 returned Insulin prom inh -18.4, WT yeast gro inh -3.1, Insulin prom up 0.27, Lmaj promast 45.0 and Autophagy HCS active.
`OCCN1CCN(C2Cc3cc(Cl)ccc3Sc3ccc(Cl)cc32)CC1` (stereo unspecified) (tested in a mixture with another compound) gave Insulin prom inh 14.3, WT yeast gro inh 92.7, Lmaj promast 54.6* and Autophagy HCS inactive.
Cc1ccc(C)c2c1sc(=NC(=O)CN1C(=O)CCC1=O)n2C was read as WT yeast gro inh 1.5, Insulin prom up -0.5, Lmaj promast 90.5* and Autophagy HCS inactive.
Screening CCCC(=O)c1cc(F)c(N2CCN(S(=O)(=O)c3ccccc3)CC2)cc1C returned Insulin prom inh -3.6, WT yeast gro inh 2.1, Insulin prom up -0.13, Lmaj promast 4.2 and Autophagy HCS inactive.
Screening O=C(COCC(=O)N1CCOCC1)N1CCOCC1 returned WT yeast gro inh 0.5, Insulin prom up -0.17, Lmaj promast -8.2 and Autophagy HCS inactive.
For Cc1nc2sc(C(c3ccc(Cl)cc3)N3CCN(c4ccccc4F)CC3)c(O)n2n1 (stereo unspecified) the results were WT yeast gro inh 4.0, Insulin prom up 0.73, Lmaj promast 11.5 and Autophagy HCS inactive.
O=C(c1cc(COc2ccc(F)cc2F)on1)N1CCSCC1 was read as Insulin prom inh 0.0, WT yeast gro inh -4.9, Insulin prom up -0.12, Lmaj promast -7.8 and Autophagy HCS inactive.
Screening COc1cccc(NC(=O)CSCC(=O)Nc2ccccc2)c1 returned Insulin prom inh 3.6, WT yeast gro inh 5.0, Lmaj promast 1.1 and Autophagy HCS inactive.
For CCOC(=O)C(C)(C)N(Cc1cccc(C)c1)S(=O)(=O)c1ccc(Cl)c([N+](=O)[O-])c1 the results were WT yeast gro inh 17.2, Insulin prom up 0.18, Lmaj promast 86.0* and Autophagy HCS inactive.
CCn1c(=N)n(CC(=O)c2ccco2)c2ccccc21 was read as Insulin prom inh 25.0, WT yeast gro inh -17.3, Insulin prom up -0.21, Lmaj promast 1.7 and Autophagy HCS inactive.
COc1ccc(Cn2c(-c3ccc(C)cc3)c[n+]3ccccc23)cc1 was read as WT yeast gro inh 59.7*, Insulin prom up inconclusive, Lmaj promast 99.7* and Autophagy HCS inactive.
For CCOC(=O)c1cc[nH]c1C the results were Insulin prom inh 38.9, WT yeast gro inh 5.9, Insulin prom up -0.18, Lmaj promast 2.5 and Autophagy HCS inactive.
